The supplement of paper PMC10681739
In all, about 4,100 sequences were measured (“arbitrary fluorescence units”: median about 780, highest 2% from about 22,000 on). The full list was thinned out, with the highest values kept by preference.

Each sequence was assayed against T1, ETS1 (UniProt P14921) (assay: ETS1 binding intensity (PBM fluorescence), ETS1 alone (arbitrary fluorescence units); higher = stronger binding). Details: ETS1 concentration 1 nM; RUNX1 concentration 0 nM.
T1 sequence: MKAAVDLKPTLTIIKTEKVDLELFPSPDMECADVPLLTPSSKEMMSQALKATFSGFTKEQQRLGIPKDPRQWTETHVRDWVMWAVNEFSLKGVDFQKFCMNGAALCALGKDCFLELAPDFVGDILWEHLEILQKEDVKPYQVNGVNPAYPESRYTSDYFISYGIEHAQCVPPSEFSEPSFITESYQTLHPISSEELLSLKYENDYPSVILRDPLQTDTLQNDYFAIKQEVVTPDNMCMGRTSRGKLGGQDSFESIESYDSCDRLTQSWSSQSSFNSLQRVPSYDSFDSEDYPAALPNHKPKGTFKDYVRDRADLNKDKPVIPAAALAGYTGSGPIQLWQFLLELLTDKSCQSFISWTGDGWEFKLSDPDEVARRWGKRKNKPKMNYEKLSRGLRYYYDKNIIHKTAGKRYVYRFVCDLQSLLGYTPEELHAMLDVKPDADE
Method: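 gcPBM on 36-bp genomic-derived probes (partner site mutated) containing one ETS1 site and no RUNX1 site. Recombinant human ETS1 (1 nM) was incubated alone or with RUNX1 (25 nM) and detected by anti-ETS1 antibody fluorescence. Values are medians over 4 replicate spots (not normalised). The probes sit in constant array flanks that are not printed.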

| Sequence | ETS1 binding intensity |
| --- | --- |
| ACCCACTTCCTGTTAGAGCATCTTTGCAACCCCAGG | 30200 |
| GGGTCCTTCCGGGTTTTGTGTCGAATCTACGGCGGC | 7400 |
| GCCCACGCCGCTGGGAGGTGAGACTGAAGGAAGCAC | 402 |
| AAGGTCGAGGTCTCGGCTTCCCCGGAACTTTTTGCT | 295 |
| CTAGCTGTGGACAGGAAACGAGTGGATTTTGTGATC | 3740 |
| CTAGCCACCTCGGCCCCACCCTCTTCCGGCCTCAGC | 1820 |
| GGCCTACGGGAGGGCCCGCCTTGGCTGCTTCCGCAG | 310 |
| GAGCCTGTTGCTTCCGGTTCAGAGCCCACGTGCTGG | 22200 |
| ATGGAAAGGAAGTCGGTGGGAATCCGCCTCAGCGGT | 1590 |
| TGGCCTCTTCGGCCCTGGCCTTGACTTCCTTTCCTC | 362 |
| GCACCACCGGAAGTAGGGCTCAACCTCCGCTCATTT | 24400 |
| TGTCTCATTTCCTGTAGGTAACAGGCACCAAAATAG | 26500 |
| TGGTGCCAAACATCCGCTAGCCAGAGAAAAACCGAC | 6500 |
| ATGGATGGGGTTGCTTGCGTGAGGAAATACTTGATG | 524 |
| CCGTACTTCCGCTTTACTCAGATTTTGGACCTCGGG | 30200 |
| AGAAAACTACATTCAATTCTCTTTACACAGGATGTT | 661 |
| ACGGAGCTGTAGTTTAACGTTTCCGGTTAGTGGCTA | 9670 |
| CACTTCCTGCCCTCTTCCACTTTCAAAATCACATCA | 31900 |
| CTTTCTGTCGAGGTCAGGTTTCCTCTCCTTTATGAA | 437 |
| AGGGGCAGAGCACAGCACCACCGGAAGTAGGGCTCA | 9450 |
| CACGGAGCCACTTCCGGCGGCTGTGAGCGCAAAACC | 35500 |

| Sequence | ETS1 binding intensity |
| --- | --- |
| CTGTCTGCTTCCCGTGGCCAGCCCTGATCGCGGCCC | 953 |
| TACAGCTTCCTTCACCCCACTTGGGGCCTGGGTTAC | 1140 |
| CGGGCACGTCCTACGGCAGCAACGTCCGCCGCGCCG | 540 |
| CCTCTGCCCAACCCCAATTTTCCCTTCCTCCGCCTT | 543 |
| GTCACTGTCGTATTTACTTTAGCTTCCTGTTCATCC | 1880 |
| CACCCTCACGGAAACAGCTGTGTGTAAGCACCTCCA | 585 |
| TTCTGCTACATCCTGCCCACTCCCTGTGACTTCCAC | 9350 |
| CTCCCACGCTCCCCTTCCGGCCCCGCTGCGCTGTGA | 3160 |
| AACACTATTTCCTTTCTTGCTGCTCACATTTTAACA | 4990 |
| TCCTGGCTGCCCCCAAGGCCAGGAAGAGCGAAAACA | 434 |
| CGTGTCCACGGGGACCGAAAGTGGCGTCCGGCGCAA | 354 |
| TAGGTCACCTCCGCGACACAGCAACGGAAGTAGGGT | 1110 |
| GCTCGTTTGGGGTTACTGACATCCGGCCTTCATTTC | 5140 |
| CCGAGCGCACCAGCTCCCGCGCGTGGTTCCGCCGCT | 324 |
| GCCCACTTCCTGCCGTAAGAGAAATCCACTAACACA | 33800 |
| CTCCTGCTCACAGAAGCTCACTGTTTCCTGTCTAGC | 2690 |
| TATCAGCTTCCGACGTGCCCCTCGGTATCTGGACTA | 1600 |
| GCGCGGACTCCGGGAAGCTGAGCGGCAAAGACCGTG | 359 |
| GGACCGGAAGTAGGTTTCTACCCGAGCGCATTTTAC | 27600 |
| GGCCAAGAAATCCACTCAGAGGAAATCACAGGCCTG | 439 |
| CGCCGAACTTCCGGCAGTAAATTCCGTGGATTCCCG | 27100 |

| Sequence | ETS1 binding intensity |
| --- | --- |
| CGTACGCGCACTTCCGGTCTTTGTGACTTGCAGCTC | 38700 |
| CGCCCCGGCAGCCGCCCACGTCCGGGGGCCAGGCCT | 802 |
| GCGCAAAGCCGGAAGGAGGGGTTTGGGGCTGGGGAG | 4130 |
| CTTATCAACTACCAAGAGACATTTCCCCTTTGTACT | 558 |
| GGCTCTGCCGTCCGCTGACAGGAAGACGCTGACGAC | 973 |
| TTTATCCTTATTTCCTGGCTTCGCCTACAAGCACAG | 5090 |
| TACTCTAAAGCACTTCAAACCTCCACTTCCTGCCCC | 2240 |
| CTTTTTGGTCTGCCAGGCACGGATTTCCGCCCACTC | 1270 |
| CCGGGACCTCGGCTTGGGCTCACGGCCACTTCCGAC | 393 |
| TACCGGCGTTAATATAGTAAGGGCGGAAGTTCTCCT | 1190 |
| TACGCACACGCTTCGGGATCCTTCCGCTCCGGGTTA | 644 |
| CACTTCCTGTCAAAGCCAGTTCCTTAGCCGCTTAGG | 45000 |
| CGGGAGCGGCCGAAGTGACGACTTCCGGGATGCTCC | 7380 |
| CGGAGCCCAACGACCGGCACTTCCGGGGGGCGGGTG | 5010 |
| CTGGGGTCGGGGCGAGGGAGCTGCCGGGGAAGTGAG | 513 |
| TCTTGTTTCTTCCGTTACCGGAGCGCGGCCACGTGA | 2590 |
| TGACTTCCGGTCCGTAGTGGGGCCTTCGGTGGGAGT | 35800 |
| AACCTCCGACTTCCGGCCGCGCAGCGGAGGGCTGAG | 32100 |
| AGCTTCCTGTTTGGCCTTGCTGATGTCACCCCATTA | 27600 |
| CGTTTCCTGTGGCTGCAGCTCTCCCCACGCACACAC | 23800 |
| AAACCAGAGGAAGTGGATTCCAACTACAAACCTCAC | 1830 |

| Sequence | ETS1 binding intensity |
| --- | --- |
| CTTGACTTAACTACAAGACAGGATGGGTTGATGAAG | 426 |
| CTGCAGCGGGGATCCTTGGGGCCCTTCCGGTCGGTG | 2190 |
| CTGCCCATCGCTGTTAACTTTTCCGCCTCCTTAAAG | 492 |
| CTCAGCGGCAGCAAGCCCCACCCCGGAAGTCGGCTG | 1590 |
| GGCGGCTGTGAGCGCAAAACCCAAAACTTCCGATGG | 452 |
| TAGGTTTGGGGTAGAAGCTGCAGGAACTTCCTGTCC | 1710 |
| CTAGCAGCTTCCGAGGGGGCGGCGGCCGGAGCGAGT | 784 |
| TTTCACTTCCGGCATGTTTTTCACCTACAGGGATAT | 35500 |
| CCTGCCTTCCGTCTTCCAGGCAGAACGACAGAGAGG | 1710 |
| CCAGGAGGGATGGGGAAGTTCACCAGACACTCCATG | 444 |
| AATGAGCCCCAGAACCCTTTTCCTTCCGGCCTGCAC | 1300 |
| TCCAGCGCCGCTGGGCCAACGAGAGCGCTTCCGGCC | 1740 |
| GTCCTCTTCCTGTCCCCCAGGTGGGCATGTGATTTG | 6800 |
| GTGGCTGTCGTTGAACTGACTCTCGGGTTTCCGCTC | 606 |
| GGTGACGTCAACGCGTTCACCAGCCCGGAAGTGCGC | 1230 |
| CTCCCCCAGCACATCCTCTGCCACTGCTGCCTTTCC | 1720 |
| GTGCAACTGCTGTAAAAATAGGAAGTGGGGGAGGAG | 861 |
| TTGGCCTGGGCTCTGGGCCACTTCCTGTGCTCTCCA | 5490 |
